Screening results as filed in PubChem BioAssay.
Only some compounds are listed: those with a hit (about 3.5% of all), similar ones and a draw of the others.
MITF primary: blocks human microphthalmia-associated transcription factor; 650,000 compounds, 0.91% hits; inhibition, % at 2.6 µM; O75030; AlphaScreen MITF homodimerization, bead proximity signal; in the data active means inhibition above about 50%;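 further: 0% = vehicle wells with protein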
TEAD-YAP block: TEAD-YAP interaction inhibition; AID 1259422; inhibition, % at 9.12 µM; HEK-TIYL cells, TEAD-Gal4/YAP UAS-luciferase luminescence; 640,000 compounds, 1.4% hits; in the data active means inhibition above about 32%;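 further: 0% = median of test compound wells and 100% = reference inhibitor wells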
GPR151 ag: activators of human GPR151. Q8TDV0. activation, % at 11.2 µM. 650,000 compounds, 1% hits. PathHunter beta-arrestin GPR151 cells, luminescence; in the data active means activation above about 4.9%;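 further: 0% = median of compound wells and 100% = cells with positive control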
FBW7 activator: human FBW7 E3 ligase activation, primary screen | AlphaScreen FBW7–phospho-cyclin E peptide binding, activator screen | normalized activity (activation), % at 26.1 µM | 650,000 compounds, 0.13% hits | AID 1259310; in the data active means normalized activity above about 1.9%;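 further: purified mutant Fbw7 with reduced substrate affinity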
GPR151 conf act: human GPR151 activation, confirmation screen | shares compounds with GPR151 ag | GPR151 PathHunter beta-arrestin cells, luminescence, 90 min; % of EA-reagent control over plate median | activation, % at 11.2 µM | 6,700 tested, under 10 active | AID 1508609;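 active means mean percent activation across replicates above the confirmation screen cutoff of 4.91%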
GPR119 counter: activates human GPR119 in a GPR151 counter-screen | shares compounds with GPR151 ag | GPR119 PathHunter beta-arrestin cells, luminescence, 90 min; 0 = compound-well median, 100 = enzyme-acceptor control | activation, % at 11.2 µM | 6,700 compounds, 0.3% hits | AID 1508611;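 active means mean percent activation in the counterscreen above 29.09%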;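 further: counterscreen on off-target GPR119 to flag nonselective hits from the GPR151 activator screen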
Target sequence (Q8TDV5 whole entry, looked up): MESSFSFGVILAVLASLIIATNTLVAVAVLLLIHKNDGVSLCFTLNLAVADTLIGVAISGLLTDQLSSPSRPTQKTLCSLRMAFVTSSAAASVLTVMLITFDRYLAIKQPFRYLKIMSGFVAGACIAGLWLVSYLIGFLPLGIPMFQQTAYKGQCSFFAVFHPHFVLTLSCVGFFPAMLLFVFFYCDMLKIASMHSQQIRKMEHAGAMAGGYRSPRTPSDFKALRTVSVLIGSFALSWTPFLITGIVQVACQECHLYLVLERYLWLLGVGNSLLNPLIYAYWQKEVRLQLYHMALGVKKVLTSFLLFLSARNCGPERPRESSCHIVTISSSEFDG
* hit, by the source's call.

Results for Cc1nn(C(=O)Cn2ccc([N+](=O)[O-])n2)c(C)c1I ?
MITF primary: 2.6; TEAD-YAP block: 5.0; GPR151 ag: 5.3*; FBW7 activator: 0.5; GPR151 conf act: -0.3; GPR119 counter: 1.3

What do the screens show for `COc1ccc(CNC(=O)c2ccc3c(c2)NC(=O)C(CS(=O)(=O)Cc2ccc(F)cc2Cl)N3)cc1` (stereo not drawn)?
MITF primary: 0.6; TEAD-YAP block: -0.1; GPR151 ag: -0.2; FBW7 activator: -0.3

Results for COc1ccc(C2C(C(=O)OC(C)C)=C(C)NC3=C2C(=O)CC(c2ccccc2)C3)cc1OC (stereo not drawn) ?
MITF primary: 5.6; TEAD-YAP block: 1.2; GPR151 ag: -1.1; FBW7 activator: 1.6

How did CCOC(=O)C1CCCN(c2c(NCCCc3ccccc3)c(=O)c2=O)C1 (stereo not drawn) do in these assays?
MITF primary: 5.7; TEAD-YAP block: -13.0; GPR151 ag: -0.2; FBW7 activator: -0.1

Results for COc1cccc(C(=O)COC(=O)c2ccc3c(c2)OCO3)c1 ?
MITF primary: -10.4; TEAD-YAP block: -2.6; GPR151 ag: 5.3*; FBW7 activator: 0.2; GPR151 conf act: -0.5; GPR119 counter: 1.9

Results for COc1cccc(C(=O)NC(C)c2nnc3n2CCN(Cc2ccc(Cl)cc2)CC3)c1 (stereo not drawn) ?
MITF primary: -6.2; TEAD-YAP block: 1.8; GPR151 ag: 0.5; FBW7 activator: 0.0

Results for Cc1cccn2cc(-c3cccc(NS(=O)(=O)c4cccc([N+](=O)[O-])c4)c3)nc12 ?
MITF primary: 21.9; TEAD-YAP block: -9.7; GPR151 ag: 0.0; FBW7 activator: 0.3

What do the screens show for `Cc1cc(C(=O)N/N=C2\CCCc3ccccc32)n[nH]1`?
MITF primary: 1.4; TEAD-YAP block: -35.9; GPR151 ag: 0.6; FBW7 activator: 0.0

How did CCOC(=O)C1CCCN(c2c(NCCCN3CCN(C)CC3)c(=O)c2=O)C1 (stereo not drawn) do in these assays?
MITF primary: -2.5; TEAD-YAP block: 4.7; GPR151 ag: -0.5; FBW7 activator: 0.0

Results for COC(=O)c1ccc2c(=O)n(CCc3ccc(OC)c(OC)c3)c(SCC(=O)Nc3cc(C)on3)nc2c1 ?
MITF primary: -2.9; TEAD-YAP block: -2.0; GPR151 ag: 5.8*; FBW7 activator: 0.2; GPR151 conf act: -0.2; GPR119 counter: -8.0

Results for CCOc1ccccc1N(C)C(=O)c1nn(-c2cc(OC)cc(OC)c2)c(=O)c2ccccc12 ?
MITF primary: 9.2; TEAD-YAP block: -0.6; GPR151 ag: 6.6*; FBW7 activator: 0.2; GPR151 conf act: -0.3; GPR119 counter: -5.9

How did CC(=O)c1ccc(NC(=O)Nc2ccc(S(=O)(=O)N3CCCC3)cc2)cc1 do in these assays?
MITF primary: 9.3; TEAD-YAP block: 16.8; GPR151 ag: -1.0; FBW7 activator: 0.2

How did CC1(C)C(=O)C2(C(=O)Nc3ccccc3Br)CCC1C2 (stereo not drawn) do in these assays?
MITF primary: 2.9; TEAD-YAP block: -1.4; GPR151 ag: 17.2*; FBW7 activator: -0.1; GPR151 conf act: -0.3; GPR119 counter: -11.5

Results for COc1ccc(-c2nnc(SCC(=O)N3c4ccccc4CC3C)o2)cc1 (stereo not drawn) ?
MITF primary: 3.8; TEAD-YAP block: -9.6; GPR151 ag: 5.8*; FBW7 activator: 0.0; GPR151 conf act: 1.2; GPR119 counter: 13.4

How did COc1ccc(CC2(CCC(=O)N(C)Cc3n[nH]c4c3CCCCC4)CCC(=O)N2)cc1 (stereo not drawn) do in these assays?
MITF primary: 1.4; TEAD-YAP block: 5.1; GPR151 ag: -0.2; FBW7 activator: 0.4

How did CC1CC(C)CN(S(=O)(=O)c2cc3c4c(c2)CC(=O)N4CCC3)C1 (stereo not drawn) do in these assays?
MITF primary: 6.5; TEAD-YAP block: 17.0; GPR151 ag: 0.7; FBW7 activator: -0.1

Results for CC(C)(CN1CCN(c2ccccc2)CC1)NS(=O)(=O)c1ccccc1 ?
MITF primary: 4.7; TEAD-YAP block: -7.0; GPR151 ag: 5.5*; FBW7 activator: -0.2; GPR151 conf act: 0.0; GPR119 counter: -3.7

Results for C1=C(c2nc3ccc(-c4ccncc4)cc3[nH]2)CCOc2ccccc21 ?
MITF primary: -0.5; TEAD-YAP block: 8.2; GPR151 ag: 10.0*; FBW7 activator: 0.2; GPR151 conf act: 0.7; GPR119 counter: 20.7

How did COc1ccc(-n2nc(C(=O)NCC(=O)NCCCN3CCC(C)CC3)c3ccccc3c2=O)cc1OC do in these assays?
MITF primary: -1.4; TEAD-YAP block: -2.9; GPR151 ag: -0.7; FBW7 activator: -0.1

Results for O=C(CN1C(=O)C2CCCN2C(=O)c2ccccc21)Nc1ccc(F)cc1 (stereo not drawn) ?
MITF primary: 0.7; TEAD-YAP block: 3.0; GPR151 ag: -0.8; FBW7 activator: 0.5

How did Cn1c(=O)[nH]c(=O)c2c1nc(N1CCCC1)n2CCCc1ccccc1 do in these assays?
MITF primary: -1.2; TEAD-YAP block: -0.7; GPR151 ag: 0.8; FBW7 activator: -0.2

What do the screens show for `C=CCNc1nc(Cl)nc(NCCC2=CCCCC2)n1`?
MITF primary: -0.3; TEAD-YAP block: -5.5; GPR151 ag: 5.1*; FBW7 activator: -0.1; GPR151 conf act: -0.6; GPR119 counter: -11.7

What do the screens show for `Cc1ccc(C2=NS(=O)(=O)N(C)C(C(=O)Nc3ccc(F)cc3F)=C2)cc1`?
MITF primary: -0.3; TEAD-YAP block: -0.8; GPR151 ag: 11.5*; FBW7 activator: -0.2; GPR151 conf act: 1.4; GPR119 counter: -10.0

What do the screens show for `CC(C)(C)c1nnc(NC(=O)c2ccc(Cl)nc2Cl)s1`?
MITF primary: -9.6; TEAD-YAP block: -39.1; GPR151 ag: 8.1*; FBW7 activator: 0.1; GPR151 conf act: -1.1; GPR119 counter: -5.2

How did COC(=O)c1c(N)sc(C)c1-c1cccc(Cl)c1 do in these assays?
MITF primary: -4.6; TEAD-YAP block: 1.2; GPR151 ag: 6.0*; FBW7 activator: 0.2; GPR151 conf act: 0.9; GPR119 counter: 17.6

What do the screens show for `Cc1nc(NCC2CC2)sc1-c1ccn(-c2cccc(F)c2)n1`?
MITF primary: 0.1; TEAD-YAP block: 9.2; GPR151 ag: 5.8*; FBW7 activator: -0.1; GPR151 conf act: 0.2; GPR119 counter: -1.9

Results for O=C1N=C(c2ccccc2)S/C1=C/C=C\c1ccccc1 ?
MITF primary: 13.2; TEAD-YAP block: 14.6; GPR151 ag: 0.2; FBW7 activator: 0.2

Results for CCN1CCN(CCCOc2ccc(OCc3ccccc3)cc2)CC1 ?
MITF primary: 34.2; TEAD-YAP block: -12.9; GPR151 ag: -0.2; FBW7 activator: -0.4

Results for COc1ccc2nccnc2c1[N+](=O)[O-] ?
MITF primary: -5.6; TEAD-YAP block: -3.3; GPR151 ag: 12.9*; FBW7 activator: -0.1; GPR151 conf act: 0.7; GPR119 counter: -3.6

How did COCCNC(=O)Nc1nc(-c2ccc3c(c2)CCCC3)cs1 do in these assays?
MITF primary: 0.0; TEAD-YAP block: -16.7; GPR151 ag: 7.3*; FBW7 activator: -0.2; GPR151 conf act: 0.1; GPR119 counter: -4.8
